The results in this text go back to PubChem BioAssay AID720641 (ICCB-Longwood Screening Facility, Harvard Medical School, 2013).

Out of some 170,000 compounds screened, about 900 (0.53%) were called active.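 How the source made its calls: active means relative growth at most 50% at the other temperature and 20+ points below 30 °C, or under 10% at both; inactive means the rest, inconclusive results apart.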 The entries come from a sample that favours actives as a whole.

The assay in a line: S. aureus growth inhibition at 42 and 30 °C, primary screen, LtaS inhibitor project, RN4220, two temperatures (AID 720641). To be noted: OD600, 20 h, 42 °C, stronger effect = lower value.

In the case of `CC(C)Oc1ccc(C(=O)Nc2ccnn2C2CCCCC2)cc1`, the relative growth was 105% (inactive). Also, under “measured here: growth at 30 °C”, the relative growth was 98.1%.

Regarding `Nc1ccc(C(=O)Nc2ccc(C(=O)O)cc2N)cc1`, the relative growth is 108% (inactive). Moreover, the relative growth (measured here: growth at 30 °C) was 98.5%.

As for `Cc1cnc(C(=O)OCc2cc(=O)n3ccsc3n2)cn1`, the relative growth is 86.6% (inactive). The relative growth (measured here: growth at 30 °C) was 101%.

As for `CCOC(=O)N1CCN(CC(=O)NCCc2ccc(Cl)cc2Cl)CC1`, the relative growth is 90.9% (inactive). Also, the relative growth (measured here: growth at 30 °C) turned out to be 81.3%.

In the case of `CC(C)(C)C(=O)OCC(=O)Nc1ccccc1`, the relative growth is 124% (inactive). For the setting “measured here: growth at 30 °C”, the relative growth worked out at 92.1%.

For `CC(=O)Oc1cccc2c1OC(C)(C)C2`, the relative growth was 117% (inactive). Besides, the relative growth (measured here: growth at 30 °C) came out at 99.9%.

For `Nc1nc(/C(=C/CC(=O)O)C(=O)N[C@@H]2C(=O)N3C(C(=O)O)=CCS[C@H]23)cs1`, the relative growth is -0.72% (active). Moreover, under “measured here: growth at 30 °C”, the relative growth was found to be -0.64%.

Regarding `Cc1nc(/N=C(/N)NC(=O)Cc2ccccc2)nc2ccccc12`, the relative growth is 93.2% (inactive). In addition, the relative growth (measured here: growth at 30 °C) was 87.1%.

For `CN(C(=O)c1cccnc1Cl)C1CCS(=O)(=O)C1` (stereo unspecified), the relative growth was 115% (inactive). The relative growth (measured here: growth at 30 °C) is 88.3%.

With `COC(=O)C(N)c1ccccc1` (stereo unspecified), the relative growth is 68.2% (inactive). Also, the relative growth (measured here: growth at 30 °C) worked out at 90.3%.

Turning to `O=C(Sc1nc(-c2ccccc2)c(-c2ccccc2)[nH]1)c1cccs1`, the relative growth is 84.6% (inactive). Besides, under “measured here: growth at 30 °C”, the relative growth came to 74.2%.

Consider `CC1=NN(c2ccccc2)C(=O)C1C=C1C(=O)N(C)C(=S)N(C)C1=O` (stereo unspecified), for which the relative growth is 109% (inactive). Also, the relative growth (measured here: growth at 30 °C) was determined as 103%.

Consider `NC(=O)c1oc2ccccc2c1NC(=O)Cc1ccc(Cl)cc1`, for which the relative growth is 89.8% (inactive). Under “measured here: growth at 30 °C”, the relative growth came out at 77.5%.

With `Cc1cc(C)c(NC(=O)C2CC3c4ccccc4C2C2C=CC=CC32)c(C)c1` (stereo unspecified), the relative growth was 123% (inactive). Further, the relative growth (measured here: growth at 30 °C) amounted to 88.2%.

For the compound `CC(=O)Nc1ccc2c(c1)CN(C1CCCCC1)CO2`, the relative growth is 90.6% (inactive). Besides, the relative growth (measured here: growth at 30 °C) turned out to be 87.6%.

On to `Cc1ccc(-c2cc(C(=O)Oc3ccccc3Cl)no2)cc1C`, for which the relative growth was 0.23% (active). The relative growth (measured here: growth at 30 °C) was -0.03%.

For `c1snnc1C12CC3CC(CC(C3)C1)C2`, the relative growth was 103% (inactive). In addition, the relative growth (measured here: growth at 30 °C) is 109%.

Take `Cn1c(NC(=O)c2ccccc2)nc2ccccc21`: the relative growth was 9.06% (active). Also, for the setting “measured here: growth at 30 °C”, the relative growth came out at 0.29%.

Consider `COc1ccc(C(C(=O)NC2CCCC2)N(C(=O)c2ccn[nH]2)c2ccc(F)cc2)cc1OC` (stereo unspecified), for which the relative growth is 113% (inactive). Besides, the relative growth (measured here: growth at 30 °C) was 89%.

In the case of `CO[C@@H]1[C@@H](OC(N)=O)[C@H](O)[C@H](Oc2ccc3c(O)c(NC(=O)c4ccc(O)c(CC=C(C)C)c4)c(=O)oc3c2C)OC1(C)C`, the relative growth was -0.38% (active). The relative growth (measured here: growth at 30 °C) amounted to 0.14%.

In the case of `c1ccc(-c2nc3ccccc3nc2N2CCCC2)cc1`, the relative growth was 97.9% (inactive). Also, under “measured here: growth at 30 °C”, the relative growth is 98.8%.

With `O=C(COc1ccccc1)NC(C(=O)O)C12CC3CC(CC(C3)C1)C2` (stereo unspecified), the relative growth was 112% (inactive). Besides, the relative growth (measured here: growth at 30 °C) was 83.1%.

Consider `COc1ccc(OCCN2C(=O)c3ccccc3S2(=O)=O)cc1`, for which the relative growth is 102% (inactive). Besides, where the note is “measured here: growth at 30 °C”, the relative growth came to 95%.
